The values below come from PubChem BioAssay (NCATS).

The nature of assay [1]: Cell Viability - Jurkat (AID 426;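 active means dose-dependent loss of cell ATP signal giving a full or clear fitted curve, ranked by lower potency value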; further: potency means the concentration at half of the fitted maximal effect). The settings on record: qHTS. Summed up: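 Cells of the human T-cell leukemia line Jurkat (E6-1) are seeded at 5000 per well, treated with compound across a concentration range for 40 hours at 37 °C, then lysed with CellTiter-Glo; luminescence reports ATP.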
In general terms: Quantitative high-throughput screening tests each substance at several concentrations.

Assay [2] is described as follows: Cell Viability - Hek293 (AID 427;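 active means compounds whose dose-response curve shows a full or clear partial loss of cell viability, called from curve shape rather than a numeric limit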;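 further: potency means the concentration at half of the fitted maximal effect; cells exposed to compound for 40 hours at 37 °C before reading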). The settings on record: qHTS. In short, it runs like this:
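HEK293 cells in complete medium were exposed to compound for 40 hr at 37 °C, then cellular ATP was read by CellTiter-Glo luminescence. Data were normalized to DMSO (basal) and 100 uM tamoxifen (100% inhibition), and AC50 came from Hill fits.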

A short description of assay [3]: Cell Viability - N2a (AID 540).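 Further: plate controls were DMSO alone for no effect and tamoxifen control for full effect; nearly all actives have a fitted effect of over 45% in size.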 The settings on record: N2a mouse neuroblastoma cell viability; at 92.2 µM (top of the series). Summed up:
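Cytotoxicity was scored as loss of cellular ATP in N2a cells, a mouse neuroblastoma line. Compounds are applied in a qHTS concentration series for 40 hr at 37 °C.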

Assay [4] is described as follows: Cell Viability - H-4-II-E (AID 543). Further: on the % scale 0 is the no-effect control and ±100 the full control effect; nearly all actives have a fitted effect of over 35% in size. As to conditions: H-4-II-E rat hepatoma viability; series mostly up to 92.2 µM. In short, it runs like this: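 Cells seeded at 1500 per well and rested 5 hr; compounds added; 40 hr incubation at 37 °C; CellTiter-Glo added, 20 min at room temperature; luminescence read. Hill-equation fits gave AC50.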
Assay [5] in a line: Cellular Toxicity (caspase-3) HepG2 (AID 654).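 Further: cells exposed to compound for 16 hours before reading; 0% = DMSO alone and 100% = caspase signal from 100 µM tamoxifen.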 The settings on record: HepG2 caspase-3 activation, luminescence, 0% = DMSO only, 100% = tamoxifen; series mostly up to 92.2 µM. Summed up:
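Caspase 3/7 activation in HepG2 is measured as rising luminescence after a 16 hr treatment at 37 °C. Values are scaled between DMSO basal and 100 uM tamoxifen, and AC50 is fitted with the Hill equation.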

A short description of assay [6]: Cellular Toxicity (caspase-3) NIH 3T3 (AID 666).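 Further: caspase signal read after 16 h compound exposure; 0% = DMSO basal and 100% = 100 µM tamoxifen stimulation.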 The settings on record: NIH 3T3 caspase-3 activation, apoptosis/toxicity, 0% DMSO, 100% is 100 µM tamoxifen; series mostly up to 92.2 µM. In short, it runs like this: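 Cells were plated at 1000 per well and incubated 5 hr at 37°C, then compound was added for 16 hr. Caspase-Glo 3/7 reagent followed for 20 min at room temperature before luminescence was read.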

Assay [7] can be described thus: MultiTox-Fluor Cytotoxicity Assay - LYMP1-002 - Live Cells (AID 955).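 Further: cells exposed to compound for 16 hours; on the % scale 0 is the no-effect control and ±100 the full control effect.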 As to conditions: LYMP1-002 lymphoblastoid live-cell protease fluorescence viability; series mostly up to 46.1 µM. Summed up:
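Cells were seeded at 2500 per well and incubated 5 hr. Compounds were then added for 16 hr at 37 C, followed by MultiTox-Fluor reagent for 60 min at room temperature and fluorescence reading of viable-cell protease signal.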

The nature of assay [8]: MultiTox-Fluor Cytotoxicity Assay - LYMP1-003 - Live Cells (AID 962).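 Further: cells exposed to compound for 16 hours at 37 °C; 0% = DMSO only and full loss = 92 µM tetraoctylammonium bromide; cytotoxic hits lower the live-cell protease signal.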 The settings on record: LYMP1-003 lymphoblastoid cells, MultiTox-Fluor live-cell protease fluorescence; series mostly up to 92.2 µM. In short, it runs like this: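 Acute cytotoxicity is scored as a drop in live-cell protease activity in human lymphoblastoid LYMP1-003 cells after 16 hr compound exposure at 37 C. AC50 values come from Hill-equation modelling of concentration-response data.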

Assay [9] can be described thus: Cell Viability - LYMP1-003 - Assay at 40 hr (AID 964). Further: on the % scale 0 is the no-effect control and ±100 the full control effect; nearly all actives have a fitted effect of over 60% in size. As to conditions: LYMP1-003 lymphoblastoid viability; series mostly up to 92.2 µM. Summed up: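 Luminescent ATP signal (CellTiter-Glo) served as the viability read-out after 40 hr compound treatment of human lymphoblastoid LYMP1-003 cells at 37 C. Decreases in ATP were fitted with the Hill equation to give AC50.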

Assay [10] can be described thus: Cell Viability - LYMP2-003 (AID 965).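 Further: cells exposed to compounds for 24 h before reading; 0% = DMSO only and full effect = 92 µM tetraoctylammonium bromide; nearly all actives have a fitted effect of over 50% in size.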 The settings on record: LYMP2-003 lymphoblastoid cell viability; series mostly up to 92.2 µM. In short, it runs like this: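 qHTS, human lymphoblastoid line, 2500 cells/well, complete medium. 24 h drug, 37 C. ATP-based luminescent readout; Hill-fit AC50.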
Assay [11] can be described thus: Cell Viability - LYMP2-006 (AID 978).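 Further: cells exposed to compound for 24 hours; on the % scale 0 is the no-effect control and ±100 the full control effect; nearly all actives have a fitted effect of over 60% in size.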 The settings on record: LYMP2-006 lymphoblastoid cell viability, qHTS; series mostly up to 92.2 µM. Summed up: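 In this cytotoxicity screen, the human lymphoblastoid line grew in complete medium with test compounds for 24 hr at 37 C. Cellular ATP served as the viability signal.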
The nature of assay [12]: Cell Viability - LYMP2-008 (AID 980).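 Further: cells exposed to compound for 24 h at 37 °C; on the % scale 0 is the no-effect control and ±100 the full control effect; nearly all actives have a fitted effect of over 60% in size.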 As to conditions: LYMP2-008 lymphoblastoid cell viability, qHTS; series mostly up to 92.2 µM. Summed up:
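Cells seeded at 2500/well and rested 5 hr at 37 C; compounds added over a concentration range and incubated 24 hr at 37 C; CellTiter-Glo added, 30 min at room temperature; luminescence read and AC50 fitted with Hill model.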

Assay [13] can be described thus: Cell Viability - LYMP2-026 (AID 989).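 Further: cells exposed to compound for 24 h at 37 °C; on the % scale 0 is the no-effect control and ±100 the full control effect; nearly all actives have a fitted effect of over 50% in size.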 The settings on record: LYMP2-026 lymphoblastoid cell viability, qHTS; series mostly up to 92.2 µM. In short, it runs like this: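 Cells are seeded at 2500 per well and held 5 hr at 37 C. Compounds are added in concentration series for 24 hr, then CellTiter-Glo reagent is applied and luminescence read.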
Assay [14] can be described thus: Cell Viability - LYMP1-002 - Assay at 24 hr (AID 993). Further: on the % scale 0 is the no-effect control and ±100 the full control effect. The settings on record: LYMP1-002 lymphoblastoid cells viability; series mostly up to 92.2 µM. In short, it runs like this:
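Acute toxicity is measured as concentration-dependent loss of cellular ATP in a human lymphoblastoid line (Coriell LYMP1-002) after 24 h treatment in complete medium. ATP is quantified by luciferase luminescence and AC50 derived by Hill modelling.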

A short description of assay [15]: Cell Viability - LYMP1-002 - Assay at 40 hr (AID 994).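 Further: 0% = DMSO only and full inhibition = 92 µM tetraoctylammonium bromide; nearly all actives have a fitted effect of over 60% in size.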 As to conditions: LYMP1-002 lymphoblastoid cell viability; series mostly up to 92.2 µM. In short, it runs like this: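 Cells are plated at 2500 per well and rested 5 hr at 37 C. Compounds are added and incubated 40 hr at 37 C. CellTiter-Glo reagent is added for 30 min at room temperature before luminescence is read.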

The nature of assay [16]: qHTS assay for small molecule agonists of retinoid X receptor alpha signaling (AID 588544). The settings on record: HEK293T RXRa-UAS-bla, beta-lactamase reporter, 18 h; 530 nm emission.
Assay [17] is described as follows: qHTS assay for small molecule disruptors of the mitochondrial membrane potential - 5 hr assay (AID 651755; calls by dose curve; further: on the % scale 0 is the no-effect control and ±100 the full control effect; nearly all actives have a fitted effect of over 40% in size). As to conditions: JC-1-type ratio dye; series mostly up to 92.2 µM. In short, it runs like this: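 Read-out: ratiometric Mito-MPS fluorescence, green monomer (ex 490/em 535) vs red mitochondrial aggregate (ex 540/em 590). HepG2 cells treated 5 hr at 37C before 30 min dye loading.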

In assay [18] the target is Tumor necrosis factor (Homo sapiens) (UniProt P01375). Briefly: qHTS assay to identify small molecules that stimulate Tumor Necrosis Factor-alpha (TNF-alpha) secretion (AID 651757; active means well fitted curve in the direction sought with a large enough effect in the signal ratio; the % refers to the signal ratio; further: 0% is about no effect). The settings on record: Human cells, HTRF 665/615 ratio; series mostly up to 92.2 µM. In short, it runs like this:
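Human monocytic THP-1 cells are plated, treated with compound and held at 37 C for 17 hrs. Labeled anti-TNF-alpha antibody mixture is then added; after 3 hr at room temperature, TR-FRET signal reports secreted TNF-alpha.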

Assay [19] concerns the target Peroxisome proliferator-activated receptor alpha (Homo sapiens) (UniProt Q07869). Briefly: qHTS assay for small molecule agonists of the peroxisome proliferator-activated receptor alpha (PPARalpha) signaling pathway (AID 651778). Further: % of control where 0% means no effect. The settings on record: PathHunter PPARalpha complementation, chemiluminescence, 6 h; stronger effect = higher value. In short, it runs like this:
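Enzyme-fragment complementation assay in which ligand-bound PPARalpha translocates and forms an active enzyme that generates chemiluminescence. Cells were plated overnight, exposed to compound for 6 hr at 37 C, and then given detection reagent for 60 min at room temperature.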

A short description of assay [20]: qHTS assay for small molecule agonists of the antioxidant response element (ARE) signaling pathway measured by Nrf2-dependant transcriptional activity (AID 720636; active means well fitted curve in the direction sought with a large enough effect in the repeat runs; an effect the other way counts as inactive or inconclusive; further: % of control where 0% means no effect). As to conditions: ARE-luc HepG2, Nrf2 luciferase reporter, 16 h; series mostly up to 92.4 µM. Summed up: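 Cells: ARE-luc HepG2 with Nrf2-responsive luciferase. Medium contained 1% dialyzed FBS. Compound exposure lasted 16 hr at 37 C and 5% CO2, followed by ONE-Glo luciferase detection.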

“And” between values parts separate entries of the source, which are not always exact repeats. Equal entries are not always repeated. Records with an inconclusive call do not appear. The source made the active and inactive calls. Unless noted, the call rests on the fitted dose curve; in most records, active means well fitted curve in the direction sought with a large enough effect; inconclusive means small, poorly fitted or top-dose-only effect, or another doubt; inactive means no such curve, though single readings can be large; an effect the other way counts as inactive or inconclusive.

Chain of Tumor necrosis factor (Homo sapiens) (P01375 whole entry, looked up): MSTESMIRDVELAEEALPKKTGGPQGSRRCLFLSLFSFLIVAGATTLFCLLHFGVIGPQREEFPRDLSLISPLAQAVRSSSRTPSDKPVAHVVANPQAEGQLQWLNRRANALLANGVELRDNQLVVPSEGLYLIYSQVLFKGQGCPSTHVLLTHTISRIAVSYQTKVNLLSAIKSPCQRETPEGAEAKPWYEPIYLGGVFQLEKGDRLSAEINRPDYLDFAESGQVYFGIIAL
Chain of Peroxisome proliferator-activated receptor alpha (Homo sapiens) (Q07869 whole entry, looked up, the tested form may be a part): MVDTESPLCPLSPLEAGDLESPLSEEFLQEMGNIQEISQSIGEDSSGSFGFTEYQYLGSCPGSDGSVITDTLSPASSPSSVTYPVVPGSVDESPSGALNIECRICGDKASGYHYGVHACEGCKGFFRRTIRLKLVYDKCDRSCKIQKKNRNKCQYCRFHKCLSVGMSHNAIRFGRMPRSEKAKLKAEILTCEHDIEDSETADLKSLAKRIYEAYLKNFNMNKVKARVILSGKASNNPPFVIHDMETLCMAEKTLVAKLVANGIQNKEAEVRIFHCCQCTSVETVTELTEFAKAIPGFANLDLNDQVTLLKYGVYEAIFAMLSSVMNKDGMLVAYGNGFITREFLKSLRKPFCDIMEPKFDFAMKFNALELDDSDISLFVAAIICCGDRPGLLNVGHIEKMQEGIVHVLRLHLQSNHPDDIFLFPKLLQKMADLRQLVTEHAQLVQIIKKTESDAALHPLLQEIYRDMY

With `C1CCC2CCCCC2C1` (stereo not given), the Potency in assay [1] and in [2] was > 92 µM (inactive) throughout. For the same compound, in assay [3], the activity change, negative = cytotoxicity is 2.93% (inactive). The Potency result in [4], in assay [8], in assay [9], in assay [10], in assay [11] and in [12] was “inactive” throughout. The Potency entry in assay [13], in [14], in [15] and in [17] was “inactive” each time. The call in assay [5], in assay [6], in assay [7], in assay [18] and in [20] was inactive. Moreover, the results for the max response in [16] and in assay [19] were -13.4% and -8.42% (inactive), respectively.

`C=CC(C)=O`: the Potency in [1] and in [2] was > 92 µM (inactive) in each case. Besides, in assay [3], the activity change, negative = cytotoxicity was 3.67% (inactive). Besides, the Potency result in [4], in [8], in assay [9], in assay [10], in assay [11] and in assay [12] was “inactive” throughout. Besides, the Potency result in [13], in assay [14], in assay [15] and in assay [17] was “inactive” in each case. For the same compound, the compound was classed as inactive in [5], in [6], in assay [7], in assay [18] and in assay [20]. Also, the max response in assay [16] was -8.63%; in [19] it was -1.26% (inactive).

As for `C=CC1CC=CCC1` (stereo not given), the Potency in assay [1] and in assay [2] was > 92 µM (inactive) each time. In assay [3], the activity change, negative = cytotoxicity is 0.971% (inactive). Also, the Potency result in [4], in assay [8], in assay [9], in [10], in assay [11] and in [12] was “inactive” each time. In addition, the Potency entry in assay [13], in [14], in assay [15] and in assay [17] was “inactive” in each case. For the same compound, the call in assay [5], in assay [6], in assay [7], in assay [18] and in assay [20] was inactive. The max response in assay [16] was 0.848% and 1.74%; in assay [19], -0.264% (inactive) and -1.89% (inactive).

Take `CCN(CC)c1ccccc1`: the Potency in assay [1] and in [2] was > 92 µM (inactive) in each case. In [3], the activity change, negative = cytotoxicity was 3.96% (inactive). Moreover, the Potency result in assay [4], in [8], in assay [9], in [10], in assay [11] and in assay [12] was “inactive” throughout. Also, the Potency result in assay [13], in [14], in assay [15] and in assay [17] was “inactive” in each case. Besides, the call in assay [5], in assay [6], in [7], in assay [18] and in assay [20] was inactive. In addition, the max response in assay [16] was -1.24%; in assay [19], -1.88% (inactive).

For the compound `C=CC(=O)OCC`, the Potency in assay [1] and in assay [2] was > 92 µM (inactive) each time. In addition, the activity change, negative = cytotoxicity in [3] was -4.3% (inactive). Also, the Potency entry in assay [4], in assay [8], in [9], in [10], in [11] and in [12] was “inactive” in each case. In addition, the Potency entry in [13], in assay [14], in assay [15] and in [17] was “inactive” throughout. Further, the call in [5], in assay [6], in [7], in [18] and in assay [20] was inactive. The max response is -5.05% in assay [16] and -5.18% (inactive) in [19].

As to `C[N+](C)(C)Cc1ccccc1`, the Potency in [1] and in assay [2] was > 92 µM (inactive) each time. The activity change, negative = cytotoxicity in assay [3] was -22% (inactive). The Potency result in assay [4], in assay [8], in assay [9], in assay [10], in assay [11] and in assay [12] was “inactive” in each case. The Potency entry in assay [13], in [14], in [15] and in assay [17] was “inactive” in each case. Further, the outcome in [5], in assay [6], in assay [7], in assay [18] and in [20] was inactive. For the same compound, the max response was 3.34% and -11.4% in [16]; -5.46% (inactive) and 0.269% (inactive) in assay [19].

Turning to `CCCSC(=O)Cl`, the Potency in assay [1] and in assay [2] was > 92 µM (inactive) in each case. Further, in assay [3], the activity change, negative = cytotoxicity is -16.5% (inactive). Further, the Potency entry in assay [4], in [8], in [9], in assay [10], in assay [11] and in assay [12] was “inactive” in each case. Moreover, the Potency result in assay [13], in [14], in [15] and in assay [17] was “inactive” in each case. Also, the compound was classed as inactive in assay [5], in assay [6], in assay [7], in assay [18] and in assay [20]. In addition, the max response is -2.47% in [16] and -0.0229% (inactive) in assay [19].
